Active and inactive are the calls of the source. Unless noted, no rule for the calls is given here.
Experiments:
[1] = system: Wnt5a (protein binding on small-molecule microarray); experiment: Wnt5a binders on small-molecule microarray, primary screen, biophysical, 635/667 nm fluorescence (AID 1142); conditions: 635 nm fluorescence, higher = more signal;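 also: fluorescence read at 667 nm with signal to noise per printed feature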
[2] = cell viability in Huh7 cells, primary screen, cytotoxicity control for HCV replication inhibitor project, CellTiter-Glo luminescence, basal, 48 h (AID 1143); conditions: Huh7 HCV replicon, higher = more signal, called active from +8 up or from −8 down;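 also: Huh7 hepatoma cells carrying a hepatitis C replication reporter with no stimulus; test concentration not given here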
[3] = P. aeruginosa biofilm formation inhibitors, primary screen, PAO1 strain, BacTiter-Glo luminescence, LB-PBS (AID 1144); conditions: 12 h, higher = more signal
[4] = CREB reporter modulators without forskolin, primary screen, cell-based, PC12, CRE-LacZ reporter, unstimulated (AID 1145); conditions: no forskolin, luminescence, 4.5 h, higher = more signal, called active from +8 up or from −8 down
[5] = CREB reporter modulators under forskolin, primary screen, cell-based, PC12, CRE-LacZ reporter, forskolin-stimulated (AID 1146); conditions: luminescence, 4.5 h, higher = more signal, called active from +8 up or from −8 down;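 also: PC12 cells with 6xCRE LacZ reporter stimulated by forskolin 10 µM; beta-galactosidase reporter signal reflecting CREB driven transcription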
[6] = target: Streptavidin (Streptomyces avidinii) (UniProt P22629); experiment: streptavidin binders on small-molecule microarray, primary screen, artefact control for SMM compound annotation, biophysical, 635/667 nm fluorescence (AID 1147); conditions: streptavidin binding, higher = more signal;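 also: signal reflects streptavidin binding to arrayed compounds as a control protein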
[7] = small-molecule binders of probe aInhba, primary screen, biochemical, small-molecule microarray, 635/667 nm fluorescence (AID 1148); conditions: higher = more signal;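 also: score merges 667nm spot fluorescence with signal-to-noise for antibody binding to printed compounds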
Torsin-1A (Homo sapiens) [8] = target: Torsin-1A (Homo sapiens) (UniProt O14656); experiment: torsin A binders from cell lysate, primary screen, small-molecule microarray, wild-type, 635/667 nm (AID 1149); conditions: COS7 hTOR1A-WT lysate, 635 nm fluorescence, higher = more signal
Torsin-1A (Homo sapiens) [9] = target: Torsin-1A (Homo sapiens) (UniProt O14656); experiment: small-molecule binders of mutant TOR1A in lysate, primary screen, cell lysate, small-molecule microarray, COS7 lysate, 635/667 nm fluorescence (AID 1150); conditions: COS7 hTOR1A mutant lysate, 635 nm fluorescence, higher = more signal;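 also: score pools 667 nm emission and signal to noise measuring lysate protein binding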
[10] = system: Sonic hedgehog protein (Shh); experiment: small-molecule binders of Shh protein, primary screen, biochemical, small-molecule microarray, 635/667 nm fluorescence (AID 1151); conditions: small-molecule microarray binding, 635 nm fluorescence; higher = more signal;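 also: Shh protein binding to compounds spotted on small-molecule microarray slides; score combines spot fluorescence intensity with signal-to-noise across triplicate slides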

Sequence of Torsin-1A (Homo sapiens) (O14656 whole entry, looked up): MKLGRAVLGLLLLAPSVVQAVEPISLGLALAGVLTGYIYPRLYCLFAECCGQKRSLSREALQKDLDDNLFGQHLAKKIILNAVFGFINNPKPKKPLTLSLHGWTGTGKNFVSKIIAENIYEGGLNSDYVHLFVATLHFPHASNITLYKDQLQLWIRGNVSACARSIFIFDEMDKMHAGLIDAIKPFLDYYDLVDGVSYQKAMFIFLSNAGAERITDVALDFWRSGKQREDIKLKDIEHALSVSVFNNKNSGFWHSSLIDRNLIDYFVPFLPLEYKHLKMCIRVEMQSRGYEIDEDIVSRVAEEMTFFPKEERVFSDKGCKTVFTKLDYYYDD
Sequence of Streptavidin (Streptomyces avidinii) (P22629 whole entry, looked up): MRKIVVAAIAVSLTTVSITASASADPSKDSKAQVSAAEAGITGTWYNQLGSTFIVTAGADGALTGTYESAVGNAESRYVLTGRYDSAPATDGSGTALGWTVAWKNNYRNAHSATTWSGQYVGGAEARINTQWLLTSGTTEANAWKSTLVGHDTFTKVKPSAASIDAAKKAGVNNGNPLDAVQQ

| SMILES | composite z-score [1] | z-score [2] | z-score [3] | z-score [4] | z-score [5] | composite z-score [6] | composite z-score [7] | composite z-score (Torsin-1A (Homo sapiens) [8]) | composite z-score (Torsin-1A (Homo sapiens) [9]) | composite z-score [10] |
| --- | --- | --- | --- | --- | --- | --- | --- | --- | --- | --- |
| COC(=O)c1ccc(C(O)C2C=CC3C(=O)N(C)C(=O)C3N2NC(=O)OC(C)(C)C)o1 (stereo not given) | 0.565 | 0.534 (inactive) | 0.212 (inactive) | 1 (inactive) | 0.323 (inactive) | 0.367 | -0.128 | 0.649 | 1.5 | 0.112 |
| Cc1ccc(S[C@]2(C(=O)O)CC(=O)N(C3Cc4ccccc4C3)[C@@H]2c2ccc(CO)cc2I)cc1 | -0.227 | -1.02 (inactive) | -0.138 (inactive) | -0.062 (inactive) | -0.097 (inactive) | 0.103 | -0.0791 | -0.594 | -0.584 | -0.439 |
| CC(C)NC(=O)[C@@H]1c2ccccc2C(=O)N(Cc2ccccc2)[C@H]1c1ccc(CO)cc1 | -0.0365 | -0.0084 (inactive) | -0.0818 (inactive) | 0.0279 (inactive) | 0.669 (inactive) | -0.501 | 0.0345 | -0.124 | -0.744 | 0.495 |
| COCCOC(=O)N1C(=O)[C@@]2(c3cc(C#CCNC(N)=O)ccc31)[C@H](C(=O)N1CCc3cc(OC)c(OC)cc3C1)[C@H]1C(=O)O[C@H](c3ccccc3)[C@H](c3ccccc3)N1[C@@H]2c1ccc(OCCO)cc1 | 0.506 | -0.352 (inactive) | -1.42 (inactive) | -1.56 (inactive) | -0.549 (inactive) | 0.287 | -0.418 | -0.136 | 0.237 | 1.95 |
| COC(=O)C[C@@H]1C[C@H](C)[C@]2(O1)C(=O)N(Cc1ccccc1)c1ccc(NC(C)=O)cc12 | 0.739 | -0.578 (inactive) | 0.347 (inactive) | 3.56 (inactive) | -0.47 (inactive) | -0.101 | -0.128 | 0.0771 | 0.362 | 0.034 |
| CCCCC(O)C1C=CC2C(=O)N(C3CCCCC3)C(=O)C2N1Nc1ccc(OC)cc1 (stereo not given) | 0.177 | -0.527 (inactive) | -1.47 (inactive) | 0.276 (inactive) | 0.765 (inactive) | 1.54 | 0.0785 | 0.0983 | -0.001 | 0.342 |
| CC(=O)Nc1cc(Br)ccc1C(=O)O | -0.129 | 0.0092 (inactive) | 0.307 (inactive) | -0.141 (inactive) | 0.151 (inactive) | 0.254 | 0.0658 | 1.46 | 0.0517 | -0.402 |
| C=CCOC(=O)[C@H]1[C@@H]2C(=O)O[C@@H](c3ccccc3)[C@@H](c3ccccc3)N2[C@@H](c2ccc(OCCOC(=O)[C@@H]3C[C@@H]4C(=O)N5CCC[C@H]5C(=O)N4[C@@H]3c3ccc(O)cc3)cc2)[C@]12C(=O)Nc1ccccc12 | 1.06 | -0.496 (inactive) | -0.506 (inactive) | 0.0124 (inactive) | -0.72 (inactive) | -0.244 | -0.0963 | 0.529 | 0.853 | 1.23 |
| CC(C)CNC(=O)[C@@]1(c2ccc([N+](=O)[O-])cc2)CC(=O)N(CC23CC4CC(CC(C4)C2)C3)[C@@H]1c1ccc(CO)cc1I | 0.777 | -4.95 (inactive) | -0.266 (inactive) | 0.145 (inactive) | 1.07 (inactive) | 0.574 | 0.11 | 0.283 | 0.578 | 2.02 |
| COC(=O)C(CC#Cc1ccc2c(c1)[C@]1(C(=O)N2)[C@H](C(=O)NC[C@H](O)c2ccccc2)[C@H]2C(=O)O[C@H](c3ccccc3)[C@H](c3ccccc3)N2[C@@H]1c1ccc(OCCO)cc1)C(=O)OC | 1.08 | -1.02 (inactive) | -0.419 (inactive) | 0.0653 (inactive) | -0.291 (inactive) | 2.55 | 0.859 | 1.69 | 1.09 | 1.6 |
| COC(=O)c1ccc(C23CC2(C(NP(=O)(c2ccccc2)c2ccccc2)c2ccccc2)C3)cc1 (stereo not given) | 0.211 | -2.07 (inactive) | 0.523 (inactive) | -1.14 (inactive) | -0.0812 (inactive) | 1.7 | 0.178 | 0.862 | 1.64 | -0.803 |
| C=CCNC(=O)[C@@H]1[C@H]2C(=O)O[C@H](c3ccccc3)[C@H](c3ccccc3)N2[C@H](c2ccc(OCCO)cc2)[C@@]12C(=O)Nc1ccccc12 | 0.358 | -4.32 (inactive) | -2.23 (inactive) | -0.905 (inactive) | -1.87 (inactive) | 0.226 | -0.102 | 0.355 | 0.209 | 1.61 |
| COC(=O)[C@@]1(Cc2ccc(OC)cc2)[C@H]2c3cc(C(=O)N4CCCC4)n(Cc4cc(F)cc5c4OCOC5)c3C[C@H]2CN1C(=O)c1ccccc1 | 0.605 | -2.5 (inactive) | 0.437 (inactive) | 2.68 (inactive) | 66.7 (active) | 0.699 | 0.423 | 0.442 | 0.996 | -0.673 |
| O=C/C=C/c1ccc(Cl)cc1 | 0.268 | -2.45 (inactive) | -0.421 (inactive) | -0.258 (inactive) | 0.716 (inactive) | -0.359 | -0.179 | -1.01 | -0.786 | -0.823 |
| CC(C)C[C@@H]1NC(=O)[C@H]2C[C@@H](C(=O)NCCCCCNC(=O)CS)[C@@H](c3cccc(OCCO)c3)N2C1=O | 1.1 | -1.07 (inactive) | 0.644 (inactive) | 0.289 (inactive) | 0.0824 (inactive) | 0.024 | -0.0112 | 1.07 | 0.867 | 2.09 |
| Cc1ccc([C@H]2C(C(=O)O)=C[C@@H](C)N2S(=O)(=O)c2ccc(C)cc2)cc1 | -0.144 | -0.501 (inactive) | 0.759 (inactive) | -0.126 (inactive) | 1.32 (inactive) | 0.642 | -0.0509 | -0.948 | -0.465 | -0.945 |
| O=C1O[C@@H](c2ccccc2)[C@@H](c2ccccc2)N2[C@@H](c3ccc(OCCO)cc3)[C@]3(C(=O)Nc4ccccc43)[C@@H](C(=O)Nc3nc4ccccc4s3)[C@H]12 | 0.441 | -3.3 (inactive) | -1.78 (inactive) | 0.362 (inactive) | -0.278 (inactive) | 1.17 | 0.289 | 1.05 | 1.11 | 1.75 |
| CN1C(=O)C2C=CC(C(O)c3ccccn3)N(Nc3ccccc3)C2C1=O (stereo not given) | -0.0522 | 0.901 (inactive) | -0.652 (inactive) | 0.0467 (inactive) | 0.4 (inactive) | 0.324 | -0.0069 | 0.884 | -0.179 | 0.207 |
| COc1cc(C(O)C2C=CC3C(=O)N(c4ccccc4)C(=O)C3N2Nc2ccc(C#N)cc2)cc(OC)c1OC (stereo not given) | 0.537 | 0.616 (inactive) | -0.201 (inactive) | 0.426 (inactive) | 0.238 (inactive) | 1.66 | 0.201 | 0.249 | 0.204 | 0.117 |
